# PubChem BioAssay AID1441 (NMMLSC, 2008)
# About 830 (0.38%) of roughly 220,000 compounds were called active. The rule behind the calls is not given here. Shown is part of a subset that was picked to be rich in actives.
# Biological target: Regulator of G-protein signaling 16 (Homo sapiens) + Guanine nucleotide-binding protein G(o) subunit alpha (Homo sapiens) (UniProt O15492+P09471)
# Test: modulators of RGS16 binding to Galphao, primary screen, biochemical, human proteins, multiplexed bead flow cytometry (AID 1441);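 note: Galphao activated by GDP with aluminum fluoride before binding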
# Details: bead-based flow cytometry RGS16-Galphao binding, fluorescence; at 10 µM; actives lie on both sides
# Regulator of G-protein signaling 16 (Homo sapiens) + Guanine nucleotide-binding protein G(o) subunit alpha (Homo sapiens), sequence (O15492 whole entry, looked up): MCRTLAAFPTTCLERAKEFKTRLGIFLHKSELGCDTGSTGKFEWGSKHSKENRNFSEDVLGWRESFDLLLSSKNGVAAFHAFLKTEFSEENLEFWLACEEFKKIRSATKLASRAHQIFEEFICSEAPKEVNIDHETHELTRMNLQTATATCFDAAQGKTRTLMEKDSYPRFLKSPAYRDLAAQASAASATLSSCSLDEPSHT
# Regulator of G-protein signaling 16 (Homo sapiens) + Guanine nucleotide-binding protein G(o) subunit alpha (Homo sapiens), sequence (P09471 whole entry, looked up): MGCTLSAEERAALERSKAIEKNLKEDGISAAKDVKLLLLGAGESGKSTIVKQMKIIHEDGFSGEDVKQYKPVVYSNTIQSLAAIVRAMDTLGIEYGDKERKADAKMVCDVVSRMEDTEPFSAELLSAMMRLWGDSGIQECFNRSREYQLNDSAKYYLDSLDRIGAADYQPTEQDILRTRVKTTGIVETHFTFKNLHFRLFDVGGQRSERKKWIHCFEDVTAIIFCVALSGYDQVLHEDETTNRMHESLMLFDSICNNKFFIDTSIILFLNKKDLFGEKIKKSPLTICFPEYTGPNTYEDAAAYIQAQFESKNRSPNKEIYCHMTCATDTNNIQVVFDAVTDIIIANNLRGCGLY
row,SMILES,binding response (% of control)
1,O=[N+]([O-])c1ccc(C2C3C(c4ccccc4)=NC4(CCCCC4)N32)cc1 (stereo not given),100% (inactive)
2,CCOC(=O)C1(Cc2ccc(Cl)cc2)CCN(C(C)CCn2cccn2)CC1 (stereo not given),102% (inactive)
3,CCOC(=O)c1c(-c2ccccc2)oc2ccc(OC(=O)N(C)C)cc12,116% (inactive)
4,CC(C)N(CC#CCC1(O)c2ccccc2-c2ccccc21)C(C)C,180% [activator] (active)
5,COc1ccc(CN2C(=O)NC(=O)/C(=C\c3ccc(OC)c(OC)c3OC)C2=O)cc1,97.6% (inactive)
